Data taken from PubChem BioAssay (NCATS).
Where “and” joins values, the source holds several entries; their conditions need not be identical. Identical values can stand only once. Results filed as inconclusive are left out. Where a call stands in place of a potency, no number is given. Some compounds were tested as several samples or in several runs, with calls that do not always agree. Calls of active or inactive are those of the source. Calls follow the shape of the dose curve; as a rule, active = well fitted curve in the direction sought with a large enough effect; inconclusive = small, poorly fitted or top-dose-only effect, or another doubt; inactive = no such curve, though single readings can be large; an effect the other way counts as inactive or inconclusive.

Key:
[1] = target: Metallo-beta-lactamase type 2 (Klebsiella pneumoniae) (UniProt C7C422); experiment: qHTS to identify inhibitors of the New Delhi Metallo-beta-lactamase (NDM): assay validation screen against the NCATS LOPAC Collection (AID 1794843);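 also: nitrocefin turnover by NDM-1 measured as 485 nm absorbance at plateau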
How it was run: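 Enzyme 2 nM final, 50 mM HEPES pH 7.0, 1 uM ZnSO4, 0.01% Tween20; cpds in DMSO, preincub w/ enzyme; + nitrocefin (50 uM stock); A485 at plateau; no-enzyme column as blank.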

[2] = target: Glutathione peroxidase 1 (Homo sapiens) (UniProt P07203); experiment: Primary qHTS Assay for Inhibitors of Recombinant Selenoprotein Glutathione Peroxidase 1 (GPX1) (AID 1845191); also: nearly all actives have a fitted effect of over 65% in size
How it was run: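 GPX1 10 nM, GR 100 nM, GSH 1 mM, NADPH 0.5 mM, CHP 0.5 mM (final). 30-min cpd preincubation, RT. Ex340/Em450 read t=0, t=15 min.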

[3] = target: Phospholipid hydroperoxide glutathione peroxidase GPX4 (Homo sapiens) (UniProt P36969); experiment: Primary qHTS Assay for Inhibitors of Recombinant Selenoprotein Glutathione Peroxidase 4 (GPX4) (AID 1845192); also: nearly all actives have a fitted effect of over 65% in size; also: potency is read from the fitted curve at half-maximal effect
How it was run: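 qHTS, GR-coupled: GPX4 200 nM + cpd 30 min RT → GSH 1 mM, NADPH 0.5 mM, GR 100 nM → CHP 0.5 mM start; fluor 340/450 at t0 and t15 min; no-enzyme wells as control.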

[4] = target: Luciferin 4-monooxygenase (Photinus pyralis) (UniProt P08659); experiment: Primary firefly luciferase (FLuc) qHTS assay for identification of artifact compounds. (AID 1845220); settings: outcome: dose series up to 54.1 µM; also: nearly all actives have a fitted effect of over 60% in size
How it was run: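 In this counter-screen for luciferase artifacts, test compounds met substrate (10 uM each luciferin and ATP) before 10 nM enzyme started the reaction. Light output was measured 5 min later.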

[5] = Primary fluorescence-based thiol-reactive (MSTI) qHTS assay for identification of artifact compounds. (AID 1845221);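 also: thiol-reactive compounds lower the probe fluorescence signal; nearly all actives have a fitted effect of over 65% in size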
How it was run: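 A multi-concentration qHTS design tested compounds against 4 uM MSTI, pH 7.4 phosphate-buffered saline. Plates were protected from light for 1 h at room temperature before imaging fluorescence.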

[6] = system: Nanoluciferase (engineered Oplophorus gracilirostris luciferase); experiment: Primary Nanoluciferase (NLuc) qHTS assay for identification of artifact compounds. (AID 1845222);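 also: NLuc secreted into diluted conditioned medium of S16 cells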
How it was run: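 Using secreted nanoluciferase in S16 culture medium (0.22 um filtered, 1:55 dilution), compounds were preincubated 15 min at RT. Signal was generated with Nano-Glo reagent (1:100) over 5 min.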

[7] = Primary redox qHTS assay for identification of artifact compounds. (AID 1845223)
How it was run: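 Redox-cycling detection via DTT (250 uM final) oxidation coupled to Amplex Red (25 uM)/HRP (250 mU/mL) in HBSS. 15 min preincubation plus 30 min after DTT, room temperature. Ex/Em 525/598 nm; 4-parameter Hill fit against DMSO and 10 uM DA3003.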

[8] = Quantitative High-Throughput drug screen in 47 multiple myeloma cell lines against the NCATS MIPE library collection: FR4_PLB cell viability assay (AID 1918924; also: nearly all actives have a fitted effect of over 35% in size; also: potency is read from the fitted curve at half-maximal effect)
How it was run: (§1)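 qHTS of the MIPE 4.0 collection: 500 myeloma cells/well, 48 h drug exposure at 37C in 5% CO2, then CellTiter-Glo for 5 min at room temperature before luminescence reading.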

[9] = Quantitative High-Throughput drug screen in 47 multiple myeloma cell lines against the NCATS MIPE library collection: Delta47_JCRB cell viability assay (AID 1918925; also: nearly all actives have a fitted effect of over 45% in size; also: potency is read from the fitted curve at half-maximal effect)
How it was run: (§2)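 Luminescent ATP measurement with CellTiter-Glo gives viability, scaled between DMSO-only wells (100%) and media-only wells (0%). Cells, 500 per well, faced library compounds for 48 hours at 37C.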

[10] = Quantitative High-Throughput drug screen in 47 multiple myeloma cell lines against the NCATS MIPE library collection: EJM_DSMZ cell viability assay (AID 1918926; also: nearly all actives have a fitted effect of over 30% in size; also: potency is read from the fitted curve at half-maximal effect)
How it was run: as §2

[11] = Quantitative High-Throughput drug screen in 47 multiple myeloma cell lines against the NCATS MIPE library collection: AMO1_DSMZ cell viability assay (AID 1918927; also: nearly all actives have a fitted effect of over 30% in size; also: potency is read from the fitted curve at half-maximal effect)
How it was run: as §2

[12] = Quantitative High-Throughput drug screen in 47 multiple myeloma cell lines against the NCATS MIPE library collection: ARP1_JJKsccF8 cell viability assay (AID 1918928; also: nearly all actives have a fitted effect of over 40% in size; also: potency is read from the fitted curve at half-maximal effect)
How it was run: (§3)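 500 cells/well; MIPE 4.0 library pinned in; 48 h, 37 °C, 5% CO2; CellTiter-Glo ATP luminescence. Controls: DMSO = 100% viability, medium only = 0%.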

[13] = Quantitative High-Throughput drug screen in 47 multiple myeloma cell lines against the NCATS MIPE library collection: ARD_JJKsccE7 cell viability assay (AID 1918929; also: potency is read from the fitted curve at half-maximal effect)
How it was run: as §2

[14] = Quantitative High-Throughput drug screen in 47 multiple myeloma cell lines against the NCATS MIPE library collection: Karpas620_DSMZ cell viability assay (AID 1918959); also: nearly all actives have a fitted effect of over 30% in size; also: potency is read from the fitted curve at half-maximal effect
How it was run: as §1

[15] = Quantitative High-Throughput drug screen in 47 multiple myeloma cell lines against the NCATS MIPE library collection: KMM1_JCRB cell viability assay (AID 1918960); also: nearly all actives have a fitted effect of over 30% in size; also: potency is read from the fitted curve at half-maximal effect
How it was run: as §3

[16] = Quantitative High-Throughput drug screen in 47 multiple myeloma cell lines against the NCATS MIPE library collection: Karpas417_ECACC cell viability assay (AID 1918961); settings: Karpas417 myeloma viability, CellTiter-Glo ATP luminescence, 48 h; viability (% of DMSO): at 45.8 µM (top of the series); also: potency is read from the fitted curve at half-maximal effect
How it was run: as §2

[17] = Quantitative High-Throughput drug screen in 47 multiple myeloma cell lines against the NCATS MIPE library collection: KHM11_PLB cell viability assay (AID 1918962); also: nearly all actives have a fitted effect of over 35% in size; also: potency is read from the fitted curve at half-maximal effect
How it was run: as §1

[18] = Quantitative High-Throughput drug screen in 47 multiple myeloma cell lines against the NCATS MIPE library collection: JIM3_ECACC cell viability assay (AID 1918963; also: nearly all actives have a fitted effect of over 35% in size; also: potency is read from the fitted curve at half-maximal effect)
How it was run: as §1

[19] = HepG2 viability counterscreen (readout 2: ATP content) against the NCATS DSHEA and TCM libraries (AID 1794840);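 also: HepG2 cells exposed to substances for about 24 h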
How it was run: (§4)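 1,000 HepG2 cells/well, 4 h attach; compounds ~24 h, 37C/5% CO2. Readout 1: GF-AFC 25 uM final, 30 min, fluorescence 380/510 nm. Readout 2: CellTiter-Glo, 30 min RT, luminescence.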

[20] = HepG2 viability counterscreen (readout 1: protease activity) against the NCATS DSHEA and TCM libraries (AID 1794841);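 also: cells exposed to compounds for about 24 h before the protease read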
How it was run: as §4

Phospholipid hydroperoxide glutathione peroxidase GPX4 (Homo sapiens), sequence (P36969 whole entry, looked up): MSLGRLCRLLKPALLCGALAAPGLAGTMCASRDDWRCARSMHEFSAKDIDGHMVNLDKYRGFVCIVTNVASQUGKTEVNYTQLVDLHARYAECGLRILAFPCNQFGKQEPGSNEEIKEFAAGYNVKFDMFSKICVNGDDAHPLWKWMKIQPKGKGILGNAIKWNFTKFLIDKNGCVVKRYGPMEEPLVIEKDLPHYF
Glutathione peroxidase 1 (Homo sapiens), sequence (P07203 whole entry, looked up): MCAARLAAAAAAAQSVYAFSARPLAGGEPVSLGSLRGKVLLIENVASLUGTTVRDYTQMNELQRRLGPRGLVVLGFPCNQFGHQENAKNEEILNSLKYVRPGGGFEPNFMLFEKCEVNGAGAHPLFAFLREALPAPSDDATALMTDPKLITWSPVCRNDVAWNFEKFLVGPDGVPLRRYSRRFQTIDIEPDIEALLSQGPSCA
Metallo-beta-lactamase type 2 (Klebsiella pneumoniae), sequence (C7C422 whole entry, looked up): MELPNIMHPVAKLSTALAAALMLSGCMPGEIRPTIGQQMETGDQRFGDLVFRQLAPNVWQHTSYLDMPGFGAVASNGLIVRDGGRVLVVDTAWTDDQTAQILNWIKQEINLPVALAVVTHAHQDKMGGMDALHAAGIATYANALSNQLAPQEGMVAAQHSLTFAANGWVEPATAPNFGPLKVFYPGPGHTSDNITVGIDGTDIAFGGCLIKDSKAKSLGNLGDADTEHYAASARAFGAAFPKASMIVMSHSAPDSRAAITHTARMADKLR

Compound	outcome [1]	Potency [2]	Potency [3]	outcome [4]	outcome [5]	outcome [6]	outcome [7]	Potency [8]	Potency [9]	Potency [10]	Potency [11]	Potency [12]	Potency [13]	Potency [14]	Potency [15]	Potency [16]	Potency [17]	Potency [18]	outcome [19]	outcome [20]
CC[C@@]1(O)C(=O)OCc2c1cc1n(c2=O)Cc2cc3c(CN(C)C)c(O)ccc3nc2-1	inactive	inactive	inactive	inactive	inactive	inactive	inactive	2.64 µM (active)	0.469 µM (active)	0.935 µM (active)	0.264 µM (active)	2.96 µM (active)	2.64 µM (active)	3.72 µM (active)	1.32 µM (active)	0.743 µM (active)	1.66 µM (active)	5.26 µM (active)		
Cn1cnc2c1c(=O)[nH]c(=O)n2C	inactive	inactive	inactive					26.4 µM (active)	14.8 µM (active)	20.9 µM (active)	9.35 µM (active)	14.8 µM (active)	7.43 µM (active)	7.43 µM (active)	7.43 µM (active)	9.35 µM (active)		16.6 µM (active)		
CN1CCN(CCCN2c3ccccc3Sc3ccc(Cl)cc32)CC1	inactive	inactive	inactive					23.5 µM (active)	18.7 µM (active)	23.5 µM (active)	16.6 µM (active)	20.9 µM (active)	16.6 µM (active)	4.18 µM (active)	16.6 µM (active)	0.132 µM (active)		23.5 µM (active)		
Nc1nnc(-c2cccc(Cl)c2Cl)c(N)n1	inactive	inactive	inactive					inactive	23.5 µM (active)	inactive		inactive								
O=C1Cc2cc(CCN3CCN(c4nsc5ccccc45)CC3)c(Cl)cc2N1	inactive	inactive	15.8 µM (active) and inactive	inactive		inactive	inactive		23.5 µM (active)					8.33 µM (active)				23.5 µM (active)		
CNCCCC12CCC(c3ccccc31)c1ccccc12	inactive	inactive	inactive	inactive	inactive	inactive	inactive	20.9 µM (active)	18.7 µM (active)		23.5 µM (active)	20.9 µM (active)		26.4 µM (active)	20.9 µM (active)		26.4 µM (active)	20.9 µM (active)		
CC(=O)OCC(CCn1cnc2cnc(N)nc21)COC(C)=O	inactive	inactive	inactive					inactive	inactive	inactive	inactive	inactive	inactive	inactive			inactive	inactive		
CCN1CCCC1CNC(=O)c1cc(S(=O)(=O)CC)c(N)cc1OC (stereo not given)	inactive	inactive	inactive					inactive	inactive	inactive	0.0743 µM (active)	inactive		inactive	inactive			inactive		
O=C(c1ccc(F)cc1)C1CCN(CCn2c(=O)[nH]c3ccccc3c2=O)CC1	inactive	inactive	inactive	inactive	inactive	inactive	inactive	inactive		inactive	inactive	inactive		inactive	inactive		inactive	inactive		
O=C(Nc1ccc([N+](=O)[O-])cc1Cl)c1cc(Cl)ccc1O	inactive	inactive	inactive					2.09 µM (active)	1.32 µM (active)	1.87 µM (active)	0.526 µM (active)	1.66 µM (active)	0.526 µM (active)	0.935 µM (active)	0.235 µM (active)	0.59 µM (active)	1.32 µM (active)	0.59 µM (active)		
CCOC(=O)C(C)(C)Oc1ccc(Cl)cc1	inactive	inactive	inactive					inactive	inactive	inactive		inactive		inactive	inactive		inactive	inactive		
O=c1c(O)c(-c2ccc(O)c(O)c2)oc2cc(O)cc(O)c12	inactive	inactive	inactive						11.8 µM (active)	20.9 µM (active)						0.0166 µM (active)			inactive	inactive
Cc1ccc(C(=O)Nc2ccc(S(=O)(=O)O)c3cc(S(=O)(=O)O)cc(S(=O)(=O)O)c23)cc1NC(=O)c1cccc(NC(=O)Nc2cccc(C(=O)Nc3cc(C(=O)Nc4ccc(S(=O)(=O)O)c5cc(S(=O)(=O)O)cc(S(=O)(=O)O)c45)ccc3C)c2)c1	inactive	inactive	inactive and 7 µM (active)					inactive	inactive	inactive		inactive	inactive	inactive			inactive	16.6 µM (active)		
NC(=O)OCC(COC(N)=O)c1ccccc1	inactive	inactive	inactive					inactive	inactive	inactive	inactive	inactive	inactive	inactive	inactive		inactive	inactive		
Cc1cc(C(C)(C)C)cc(C)c1CC1=NCCN1	inactive	inactive	inactive					inactive	inactive	inactive	inactive	inactive	inactive	inactive			inactive	inactive		
CC(C)C(=O)Nc1ccc([N+](=O)[O-])c(C(F)(F)F)c1	inactive	inactive	inactive					inactive	3.32 µM (active)	1.48 µM (active)	4.69 µM (active)	inactive	18.7 µM (active)	1.05 µM (active)	18.7 µM (active)		6.62 µM (active)	8.33 µM (active)		
